Shown are actives, neighbours in structure and some others; about 3.7% of the full set was active somewhere.
GDH-TPI counter-1: GDH-TPI coupled enzyme inhibition counter-screen; GDH-TPI coupled enzyme counterscreen, NADH absorbance; hit rate 1.2% among 360,000; inhibition, % at 4.8 µM; in the data active = inhibition above about 30%;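 note: 0% = DMSO wells and 100% = wells lacking the enzyme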
FadD28 FP inh: M. tuberculosis FadD28 bisubstrate binding inhibition | FadD28 bisubstrate probe binding, fluorescence polarization | inhibition, % at 12.5 µM | hit rate 0.22% among 360,000 | AID 588549; in the data active = inhibition above about 8.5%, passing the limit was not always enough
Rv3671c protease: Rv3671c (M. tuberculosis) protease inhibition; inhibition, % at 5.96 µM; hit rate 0.048% among 320,000; AID 2606; in the data active = inhibition above about 38%;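 note: extracellular domain of Rv3671c used as enzyme; 0% = enzyme with DMSO and 100% = no enzyme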
Mtb betalactam: beta-lactam sensitization of Mtb H37Rv | M. tuberculosis H37Rv growth with meropenem, percent inhibition | inhibition, % at 25 µM | hit rate 0.27% among 330,000;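 note: growth measured after seven days incubation then overnight dye step; 0% = bacteria only wells and 100% = bacteria with antibiotic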
Mtb FBA inh: Mtb fructose-bisphosphate aldolase inhibition. P9WQA3. purified M. tuberculosis FBA, fluorescence read-out. inhibition, % at 1 µM. hit rate 2.3% among 360,000; in the data active = inhibition above about 27%;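 note: 0% = vehicle and 100% = reference inhibitor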
Target sequence (P9WQA3 whole entry, looked up): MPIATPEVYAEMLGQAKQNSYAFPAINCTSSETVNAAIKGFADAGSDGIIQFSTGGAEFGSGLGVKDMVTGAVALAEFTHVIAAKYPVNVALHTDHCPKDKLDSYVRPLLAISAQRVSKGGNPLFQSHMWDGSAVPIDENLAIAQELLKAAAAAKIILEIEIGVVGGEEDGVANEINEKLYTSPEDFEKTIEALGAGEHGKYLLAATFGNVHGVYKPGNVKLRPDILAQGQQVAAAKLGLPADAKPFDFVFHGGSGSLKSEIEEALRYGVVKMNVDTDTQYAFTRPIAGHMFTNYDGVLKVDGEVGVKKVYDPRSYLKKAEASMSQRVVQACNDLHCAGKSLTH
Mtb UGM inh: Mtb UDP-galactopyranose mutase inhibition; P9WIQ1; purified UGM, fluorescence polarization probe displacement; inhibition, % at 10 µM; hit rate 0.06% among 320,000; in the data active = inhibition above about 10%, passing the limit was not always enough
Target sequence (P9WIQ1 whole entry, looked up): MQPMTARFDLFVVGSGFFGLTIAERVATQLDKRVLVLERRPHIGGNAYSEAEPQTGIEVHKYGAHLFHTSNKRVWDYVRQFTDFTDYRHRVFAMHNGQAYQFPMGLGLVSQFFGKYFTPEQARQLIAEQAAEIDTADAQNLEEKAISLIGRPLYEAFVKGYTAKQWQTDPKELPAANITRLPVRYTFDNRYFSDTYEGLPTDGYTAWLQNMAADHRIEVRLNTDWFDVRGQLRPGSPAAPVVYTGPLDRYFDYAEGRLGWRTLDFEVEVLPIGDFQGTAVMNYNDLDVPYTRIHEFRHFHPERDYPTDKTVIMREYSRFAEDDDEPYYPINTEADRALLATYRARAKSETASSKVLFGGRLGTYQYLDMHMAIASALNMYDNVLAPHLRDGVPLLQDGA
Mtb FBA confirm: Mtb FBA inhibition, confirmed | purified M. tuberculosis FBA, fluorescence read-out | AID 651616 | inhibition, % at 1 µM | hit rate 78% among 5,600 | shares compounds with Mtb FBA inh; in the data active = inhibition above about 27%;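 note: 0% = vehicle wells and 100% = reference inhibitor wells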
GDH-TPI counter-2: counter-screen for M. tuberculosis FBA inhibitors: GDH-TPI coupled enzyme inhibition | shares compounds with Mtb FBA inh | GDH-TPI coupled enzyme counterscreen, fluorescence | inhibition, % at 1 µM | hit rate 81% among 5,600 | AID 652141; in the data active = inhibition above about 10%
GDH-TPI dose: inhibits GDH-TPI coupling enzymes in dose response | shares compounds with Mtb FBA inh | GDH-TPI coupled enzyme assay, fluorescence, artifact counterscreen | IC50, µM | hit rate 79% among 170 | AID 652145
An asterisk follows results filed as active; ? = inconclusive; nt = no result given; + = active, no number. Unless noted, the rule behind the calls is not given here.

SMILES | GDH-TPI counter-1 | FadD28 FP inh | Rv3671c protease | Mtb betalactam | Mtb FBA inh | Mtb UGM inh | Mtb FBA confirm | GDH-TPI counter-2 | others
Fc1ccc(C2CC(c3ccco3)=NN2c2ccccc2)cc1 (stereo unspecified) | 7.7 | -1.3 | 0.3 | -3.4 | 60.0* | -0.7 | + | +
CCOC(=O)c1cc2c(s1)-c1ccccc1CC2 | 19.5 | -3.4 | 0.8 | 7.4 | 49.1* | 1.7 | 6.7 | 0.1
COc1cccc(C(O)C2OC(=O)c3ccccc32)c1OC (stereo unspecified) | 9.6 | -2.2 | -2.0 | -6.6 | -0.7 | 4.7 | nt | nt
Cn1ccc2c(-c3ccc(CO)cc3)cc3c(c21)C1CCC3C1 (stereo unspecified) | nt | 3.8 | nt | nt | 81.5* | nt | + | +
Cc1nnc(NC(=O)c2cc(S(=O)(=O)N3CCCCC3)ccc2Cl)s1 | -3.5 | 1.9 | -7.1 | ? | 1.4 | -1.3 | nt | nt
COc1ccccc1C(=O)NNC(=O)c1cccc(C)c1 | -5.4 | -1.1 | 8.3 | -3.7 | -1.2 | 0.6 | nt | nt
CCOC(=O)c1cc2c(=O)n3ccccc3nc2n(C)c1=NC(=O)c1c(-c2c(F)cccc2Cl)noc1C | -4.6 | -1.8 | 4.0 | -9.8 | 33.1* | 0.2 | 162.2* | 131.6*
c1ccc2c(c1)ccc1ccccc12 | 8.8 | 0.0 | 0.1 | 2.2 | 4.6 | nt | nt | nt
O=C(Nc1ccc2c(c1)C(=O)OC2)c1ccc(Cl)cc1Cl | -0.8 | -1.7 | -1.9 | -1.8 | 0.1 | -0.9 | nt | nt
Nc1ccc2c(c1)[nH]c(=O)c1cc(N)ccc12 | 0.0 | ? | nt | nt | 32.4* | nt | 23.5 | 18.2*
CCOC(=O)Nc1nnc(/C=C/c2ccc(OC)cc2)s1 | 36.0* | -3.8 | 2.1 | 21.8 | 33.2* | -2.4 | -2.8 | -7.2
CC(c1ccco1)N(C(=O)c1cc(Cl)cc(Cl)c1)c1ccccn1 (stereo unspecified) | 0.8 | -7.5 | -0.4 | 6.8 | 0.9 | 1.5 | nt | nt
CC(C)(C)c1ccc(CC(=O)N2CCC2(C)C(=O)NCc2ccc3c(c2)OCO3)cc1 (stereo unspecified) | 3.1 | -3.9 | nt | nt | -1.7 | nt | nt | nt
CN(Cc1cnn(-c2ccc(F)cc2)c1)C(=O)[C@H]1O[C@@H](n2ccc(=O)[nH]c2=O)[C@H](O)[C@@H]1O | nt | -1.0 | nt | nt | 6.0 | nt | nt | nt
c1ccc(NN(Cc2ccccn2)c2ccccc2)cc1 | 6.2 | 1.2 | nt | nt | -0.2 | nt | nt | nt
CN(C(=O)c1cccc(NC(=O)Cc2ccc(NC(=O)C3CCCN(C(=O)c4ccccc4)C3)cc2)c1)C1CCCCC1 (stereo unspecified) | 6.6 | -3.6 | nt | nt | -2.0 | nt | nt | nt
O=C(OCc1cn([C@H]2CN(C(=O)C3CCCCC3)[C@@H](c3ccc(Cl)cc3)C[C@@H]2O)nn1)c1ccccc1 | 6.6 | -0.9 | nt | nt | -1.2 | nt | nt | nt
CCOC(=O)Cn1c(=O)cc(C)c2ccccc21 | 8.1 | -1.1 | 0.1 | -2.4 | 3.6 | 0.3 | nt | nt
COc1ccc(-c2nc3n(c(=O)c2C#N)CCS3)cc1OC | 16.0 | -0.8 | -0.6 | -3.8 | 8.3 | 3.0 | nt | nt
Cc1ccc(Cn2cccc(-c3nc4ccccc4s3)c2=O)cc1 | 18.3 | 0.4 | -10.2 | -15.0 | 54.5* | 0.5 | 114.6* | 107.0*
c1ccc2sc(-c3ccncc3)nc2c1 | 7.5 | -2.3 | 2.0 | -2.5 | 2.2 | -1.8 | nt | nt
CCOC1=C2[C@H](c3ccccc3)N(S(=O)(=O)c3ccccc3)C[C@H]2n2c(=O)n(-c3ccccc3)c(=O)n2C1 | nt | -0.7 | nt | nt | 4.3 | nt | nt | nt
CN(C)C(=O)Oc1ccc(-c2cn3cc(C(F)(F)F)ccc3n2)cc1 | 5.8 | -2.9 | -0.1 | 1.6 | 34.2* | 1.9 | 70.0* | 58.5*
CCN(C(=O)COC(=O)CNC(=O)c1cccs1)c1c(N)n(Cc2ccccc2)c(=O)[nH]c1=O | 7.4 | -0.4 | nt | nt | 0.9 | nt | nt | nt
CCN1CCN(C(c2cc3cc4c(cc3[nH]c2=O)OCO4)c2nnnn2C(C)(C)CC)CC1 (stereo unspecified) | 31.8* | -2.0 | 3.3 | -5.8 | 94.2* | 1.8 | 8.6 | 0.8
SMILES | GDH-TPI counter-1 | FadD28 FP inh | Rv3671c protease | Mtb betalactam | Mtb FBA inh | Mtb UGM inh | Mtb FBA confirm | GDH-TPI counter-2 | others
Nc1ccn([C@@H]2O[C@H](C(=O)Nc3ccc(Oc4ccccc4)nc3)[C@@H](O)[C@H]2O)c(=O)n1 | nt | -3.0 | nt | nt | 0.1 | nt | nt | nt
Cc1c(C(=O)Nc2cccnc2Cl)oc2ccccc12 | -3.0 | -3.4 | -4.1 | -0.4 | -1.0 | 0.9 | nt | nt
COc1ccc(CC(=O)N2CCN(c3ccc(C4=NNC(=O)CC4C)cc3)CC2)cc1 (stereo unspecified) | 22.4 | 3.9 | 1.6 | -4.2 | 31.9* | -2.7 | 162.0* | 131.8*
Cc1cc(=O)oc2cc(O)c(N=Nc3ccccc3)cc12 | 15.9 | -0.6 | -0.5 | 73.0 | 3.2 | -3.0 | nt | nt
C=CCOC(=O)COc1ccc2c(C)c(C)c(=O)oc2c1 | 22.5 | -0.8 | 0.9 | 97.1 | 68.0* | 0.3 | 24.8 | 27.9*
CCCCc1cc(=O)oc2cc(C)cc(OCC(=O)N3CCC(C(=O)O)(c4ccccc4)CC3)c12 | 9.7 | -2.8 | 6.1 | -6.4 | 62.4* | 0.4 | 51.8* | 34.1*
COc1c(Cl)cccc1-c1cn2ccccc2n1 | 7.3 | -2.3 | 6.1 | 14.7 | 68.1* | -1.9 | 6.0 | 4.1
O=C(Nc1ccc(-c2nc3c(ccc4ccccc43)o2)cc1)c1ccco1 | 48.2* | -2.7 | -22.1 | 8.6 | 54.5* | 0.4 | 106.6* | 102.8*
COc1cc(Cl)c(C)cc1NC(=O)c1ccccc1NC(=O)CN1CCN(C(C)=O)CC1 | 8.2 | -4.6 | nt | nt | 0.0 | nt | nt | nt
Cc1ccc2[nH]c3c(c2c1)CCC3=O | 1.9 | -0.2 | 4.5 | -1.9 | 65.0* | 2.9 | + | 162.1*
Cc1ccc(NC(=O)C2COc3ccccc3O2)cc1C (stereo unspecified) | -2.2 | -3.8 | -8.8 | 7.7 | -1.2 | -0.1 | nt | nt
COc1cccc(NC(=O)N(C)C[C@@H]2OCc3cn(nn3)CCCC(=O)N([C@H](C)CO)C[C@H]2C)c1 | 9.9 | -3.3 | nt | nt | -4.4 | nt | nt | nt
O=C(CSc1nc2ccccc2o1)c1cc2ccccc2oc1=O | 12.4 | -2.5 | 2.0 | -7.5 | 54.7* | -0.2 | 10.5 | 2.0 | GDH-TPI dose=>10
c1ccc2c(c1)ccc1[nH]c3c(c12)CCCC3 | 10.6 | 2.9 | nt | nt | 42.8* | nt | 75.2* | 68.5*
OCc1ccc(-c2nn(Cc3ccccc3)c3ccccc23)o1 | 18.1 | -2.5 | -11.6 | 5.6 | 58.3* | 1.6 | 81.7* | 66.6*
CC(=O)OCC(=O)c1ccc2ccn(C(C)=O)c2c1 | 14.8 | -0.3 | -0.4 | 10.9 | 35.8* | -1.7 | 15.4 | 19.9*

Screening data deposited in PubChem by several laboratories.
